Assay outcomes from PubChem.
RECQ1 inh – RECQ1 (human) helicase inhibition; Potency, µM (doses to about 57.3 µM), for inactives: at the top dose activity, negative = inhibition, usual class: inhibitors; AID 2549; RECQ1 DNA unwinding, red fluorescence kinetic read; 0.54% of 240,000 active; P46063;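 note: potency is the fitted concentration of half-maximal effect; plate controls were vehicle for no effect and no enzyme for full effect; nearly all actives have a fitted effect of over 30% in size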
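50 nM RECQ1T1 preincubated 15 min with compound in Tris pH 8.0 buffer with MgCl2, DTT, Tween-20 and 2.5 ug/ml poly(dI-dC); started with 200 nM TAMRA/BHQ-2 forked duplex and 2 mM ATP. Unwinding read as fluorescence (525/598 nm), two reads 2 h apart.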
BLM helicase inh – Bloom syndrome helicase (human) inhibition; recombinant BLM DNA unwinding, fluorescence dequenching; Potency, µM (doses to about 56.1 µM), for the others: at the top dose activity change, negative = inhibition, hits mostly inhibitors; 0.2% of 350,000 active; AID 2528;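 note: potency is the fitted concentration of half-maximal effect; plate controls were vehicle for no effect and no enzyme for full effect; nearly all actives have a fitted effect of over 35% in size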
FEN1 inhibitor – inhibitors of human flap endonuclease 1. Recombinant FEN1 flap cleavage, fluorescence, 15 min. Potency, µM (doses to about 114 µM), inactives show at the highest dose activity change, negative = inhibition, usual class: inhibitors. P39748. AID 588795. 0.35% of 390,000 active; note: potency is the fitted concentration of half-maximal effect; nearly all actives have a fitted effect of over 65% in size
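Recombinant FEN1 (10 nM) was preincubated with pin-transferred compounds for 15 min at room temperature, then flap DNA substrate (50 nM final) was added. Plates were read at 0 and 15 min, and normalized concentration–response data were fitted to a four-parameter Hill equation.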
PI5P4Ka inh – PI5P4K alpha (human) kinase inhibition; PI5P4Kalpha enzyme, ADP-Glo luminescence, 60 min; stronger effect = lower value; max response, %; 1.2% of 330,000 active; P48426; active = max response of -50% or lower; inconclusive = between -30% and -50%; inactive = -30% or higher; note: value at the top dose of about 77 µM
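Compounds were pin-transferred onto PI5P4Kalpha and substrate in HEPES pH 7.4 buffer with EGTA, CHAPS and 5% DMSO. ATP (5 microM final) started the reaction, which ran 60 minutes at room temperature before ADP-Glo detection.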
APE1 inh – blocks human APE1 abasic DNA cleavage | Potency, µM (top dose mostly 65.8 µM), for inactives: at the top dose activity change, negative = inhibition, hits mostly inhibitors | P27695 | 0.35% of 350,000 active | recombinant APE1, TAMRA/BHQ-2 abasic DNA cleavage fluorescence | AID 2517;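 note: potency is the fitted concentration of half-maximal effect; plate controls were vehicle for no effect and reference inhibitor for full effect; nearly all actives have a fitted effect of over 55% in size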
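Quantitative HTS: incision of a TAMRA/BHQ-2 double-stranded substrate bearing a tetrahydrofuran abasic site by 0.75 nM APE1 raises fluorescence. Substrate 50 nM final, added after 15 min compound preincubation at room temperature; progress as third-minus-first kinetic read difference.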
WRN helicase inh – blocks human WRN helicase | Q14191 | WRN helicase unwinding, fluorescent forked duplex, kinetic | Potency, µM (series often up to 114 µM), for inactives: at the highest dose activity change, negative = inhibition, usual class: inhibitors | 0.46% of 360,000 active; note: potency is the fitted concentration of half-maximal effect; nearly all actives have a fitted effect of over 55% in size
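Enzyme (20 nM final) and test compound sit together 15 min at room temperature before substrate addition. Substrate is a single-forked duplex oligonucleotide (100 nM) labelled with fluorophore and quencher, with 2 mM ATP; helicase unwinding raises red fluorescence, read kinetically.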
* hit, by the source's call; i = inactive; ? = inconclusive; / = no result given; [ ] = remark or other dose. Only some compounds are listed: those with a hit (about 1.5% of all), similar ones and a draw of the others. Unless noted, calls come from the whole dose curve; as a rule, active = well fitted curve in the direction sought with a large enough effect; inconclusive = small, poorly fitted or top-dose-only effect, or another doubt; inactive = no such curve, though single readings can be large; an effect the other way counts as inactive or inconclusive. Unless noted, % is set by controls: 0 for no effect and ±100 for the full control effect.

SMILES	RECQ1 inh	BLM helicase inh	FEN1 inhibitor	PI5P4Ka inh	APE1 inh	WRN helicase inh
N#Cc1c(SCC(=O)Nc2ccccc2C(F)(F)F)sc2c(O)cc(=O)[nH]c12	/	-2%	-20%	?	75%[12.4 µM]	-3%[11.6 µM]
NC(=O)c1cc([N+](=O)[O-])ccc1NCCN1C(=O)c2ccc(C(=O)O)cc2C1=O	17%	-1%	-13%	-87*	?	-19%
COc1cccc(-c2no[n+]([O-])c2C#N)c1	/	/	/	/	-4%	/
COc1ccc(NC(=O)COC(=O)c2cc3c(s2)CCC3)cc1	/	/	9%	?	5.3µM*	-22%
O=C(O)c1ccc(Nc2ncnc3scc(-c4ccccc4)c23)cc1	-8%	4%	-9%	4	15%	-5%
CC(C)(C)c1ccc(C(=O)C[n+]2ccc(Cl)c3ccc(Cl)cc32)cc1	/	/	9%	/	/	/
Cn1nnc(NC(=O)c2ccc3ccccc3c2)n1	-5%	-13%	-2%	-9	-6%	-8%
Cc1ccc(-c2nn(-c3ccccc3)cc2C=C2SC(=S)N(CCS(=O)(=O)O)C2=O)cc1	/	/	/	-89*	/	20µM*
COc1ccc(C=NNc2ccc(S(=O)(=O)Nc3ccccc3C(=O)O)cc2[N+](=O)[O-])c(OC)c1	/	/	22µM*	-70*	?	?
O=C1/C(=C\c2cc(Br)cc(Br)c2O)SC(=S)N1Cc1ccccc1	/	-29%	?	?	-27%	40µM*
C[n+]1ccc(/C=C/c2ccccc2O)c2ccccc21	-2%	-6%	?	1	-8%	-8%
Cc1ccc(NC(=O)c2ccc(Br)cc2)c(C(=O)c2ccccc2)c1	/	-6%	-2%	/	/	/
COc1cc(/C=N/N=C2/C(=O)Nc3ccccc32)ccc1O	3%	-10%	-29%	-17	11%	-15%
CN(C)c1ccc(NC2=C([N+](=O)[O-])CS(=O)(=O)C2)cc1	20µM*	-7%	0%	/	-8%	-1%
CC1C(=O)N(Cc2cn(Cc3ccco3)nn2)CCS(=O)(=O)N1Cc1ccc(-c2cccnc2)cc1 (configuration not stated)	/	/	/	?	/	50µM*
COc1ccc(S(=O)(=O)Nc2cccc3ccccc23)cc1	/	/	-3%	/	/	/
CC(C)=CCc1c(O)ccc2c1OC(c1ccc(O)c(O)c1)CC2=O (configuration not stated)	-22%	-7%	-21%	?	-7%	-7%
Cn1c2ccccc2c(=O)n2c(=O)c3ccccc3cc12	0%	25µM*	/	/	?	/
Cc1ccc(C(=O)n2ncn(C)c2=S)cc1	-16%	-2%	-19%	-63*	-5%	1%
CCc1ccc(/C=C2\C(=N)N3N=C(CC(=O)N4CCCCC4)SC3=NC2=O)cc1	/	0%	1%	0	72%	-6%
CCCCCCCCCCCCCCCC(=O)C1=C(O)C(CO)OC1=O (configuration not stated)	35µM*	/	/	/	?	/
CCc1cc2c(=O)c(-c3nc4ccccc4n3C)c(COCC(=O)O)oc2cc1O	-2%	3%	6%	/	4%	-6%
Cc1ccc(CNc2nc3ccccc3n3c(C)nnc23)cc1	/	-1%	0%	/	/	/
Clc1ccc(NNc2ccnc3cc(Cl)ccc23)cc1	-3%	1%	1%	0	-4%	12%
CC1N(C)c2cc(NC(=O)c3ccco3)ccc2C1(C)C (configuration not stated)	25µM*	?	?	/	?	50µM*
SMILES	RECQ1 inh	BLM helicase inh	FEN1 inhibitor	PI5P4Ka inh	APE1 inh	WRN helicase inh
O=C1c2ccccc2C(=O)N1CCSc1n[nH]c(=S)s1	-24%	-4%	5%	-77*	0%	-21%
O=C(Nc1ccc(Nc2ccncc2)cc1)c1ccc(Nc2ccnc3ccc([N+](=O)[O-])cc23)cc1[N+](=O)[O-]	1%	-3%	-24%	-54*	-1%	-33%
CCOc1cccc(C=NNc2ccc(S(=O)(=O)Nc3ccccc3C(=O)O)cc2[N+](=O)[O-])c1O	/	/	-31%	?	-1%	-8%
COc1c(Cl)cc(C(=O)N(Cc2ccc(C)o2)C2CCS(=O)(=O)C2)cc1Cl (configuration not stated)	/	-5%	-10%	/	/	/
CC(=O)OC[C@]12CC[C@H]3[C@@](C)(CC[C@H]4C(C)(C)CCC[C@]34C)[C@@H]1C[C@@H](C1=CC(=O)O[C@@H]1OC(C)=O)O2	/	/	/	/	6%	/
COc1ccc(OC)c(N=c2ssnc2Cl)c1	-6%	-1%	-3%	-64*	-4%	56µM*
CCc1ccccc1NC(=O)C1CCCN1S(=O)(=O)c1ccc(-c2ccc(=O)[nH]n2)s1 (configuration not stated)	/	-12%	14%	-59*	82%	-4%[11.6 µM]
N#Cc1c(N2CCCC2)nc(N)c2c(N)nc(N3CCCC3)cc12	?	2.8µM*	?	-9	?	-2%[11.6 µM]
CCCCCC1CCNCC1	/	/	-8%	/	/	/
CC1=C(C(=O)OCc2ccccc2)C(c2ccc(Cl)cc2Cl)NC(=O)N1CCCC(=O)O (configuration not stated)	4%	4%	10%	-76*	2%	-2%
Cc1ccc(-c2nc(CS(=O)CC(=O)N3CCN(c4ccc(Cl)cc4)CC3)c(C)o2)cc1 (configuration not stated)	/	-3%	-2%	/	/	/
COc1ccccc1NC(=O)CN1C(=O)CC(c2ccc(C)c(C)c2)=Nc2ccccc21	/	-8%	6%	/	/	/
COCCn1c(CCC(=O)Nc2ccc(OC)c(OC)c2)nc2cccnc21	/	0%	5%	/	/	/
COc1ccc(-c2c3c([nH]c(=S)c2C#N)CCC3)cc1	-18%	-15%	-2%	-70*	5%	-9%[57.1 µM]
Cc1cccc(N2CCN(C(=O)C3CCN(S(=O)(=O)c4c(C)noc4/C=C/c4ccccc4F)CC3)CC2C)c1 (configuration not stated)	/	-5%	6%	/	/	/
Cc1cc(NC(=O)CN2C(=O)C(C)(C)c3ccccc32)ccc1Br	/	-8%	-18%	/	/	/
CC1=C(C(=O)OCc2ccccc2)C(c2cccc3ccccc23)NC(=O)N1CCCC(=O)O (configuration not stated)	/	/	-13%	-86*	0%	1%
O=c1c(Cl)c(N2CCCCC2)cnn1-c1nc2ccccc2[nH]1	-2%	-1%	2%	-7	2%	-2%
O=C(/C=C/c1ccco1)NCC(=O)N/N=C/c1ccc([N+](=O)[O-])cc1	-11%	-13%	?	-60*	-8%	-4%[11.6 µM]
CN1CCN(c2cc(N3CCN(C(=O)c4ccco4)CC3)c3c4c(onc24)-c2ccccc2C3=O)CC1	/	-18%	?	-17	17%	?
COC1=CC(=O)c2ccccc2C1=O	/	/	10µM*	4	-4%	12%
CC1(OC(=O)c2cnc3ccccc3n2)C(=O)C=C2C=C3CCCN3C=C2C1=O (configuration not stated)	2%[11.5 µM]	-3%[12.4 µM]	/	/	-2%[12.4 µM]	/
Cc1ccccc1OCc1nnc(SC(C)C(=O)O)n1-c1ccccc1 (configuration not stated)	/	/	/	-54*	/	13%
NS(=O)(=O)c1ccc(NC(=O)/C=C/c2ccco2)cc1	-9%	-4%	-25%	-63*	?	?
